# High-throughput results from PubChem.
# GLP1R cytotox: cytotoxic in the GLP-1 receptor inverse agonist counter-screen; Potency, µM (top dose mostly 38.3 µM), actives largely listed as inhibitors; HEK293 cAMP-luciferase reporter cells, luminescence, 24 h; 410,000 tested, 0.13% active;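 also: loss of luciferase light is scored as toxicity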
#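 Seeding density was 200 cells/uL; after overnight-length (12 h) culture, 23 nL compounds went on for 24 h at 37 °C. Readout used a luciferase detection reagent, luminescence taken after 12 min at room temperature.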
# GLP-1R inv ag: inverse agonists of human GLP-1 receptor | Potency, µM (series often up to 38.3 µM), actives largely listed as inhibitors | HEK293 GLP-1R CRE-luciferase, luminescence, 24 h; GLP-1R form is constitutively active | P43220 | 410,000 tested, 1.6% active; also: nearly all actives have a fitted effect of over 55% in size
# Target sequence (P43220 whole entry, looked up): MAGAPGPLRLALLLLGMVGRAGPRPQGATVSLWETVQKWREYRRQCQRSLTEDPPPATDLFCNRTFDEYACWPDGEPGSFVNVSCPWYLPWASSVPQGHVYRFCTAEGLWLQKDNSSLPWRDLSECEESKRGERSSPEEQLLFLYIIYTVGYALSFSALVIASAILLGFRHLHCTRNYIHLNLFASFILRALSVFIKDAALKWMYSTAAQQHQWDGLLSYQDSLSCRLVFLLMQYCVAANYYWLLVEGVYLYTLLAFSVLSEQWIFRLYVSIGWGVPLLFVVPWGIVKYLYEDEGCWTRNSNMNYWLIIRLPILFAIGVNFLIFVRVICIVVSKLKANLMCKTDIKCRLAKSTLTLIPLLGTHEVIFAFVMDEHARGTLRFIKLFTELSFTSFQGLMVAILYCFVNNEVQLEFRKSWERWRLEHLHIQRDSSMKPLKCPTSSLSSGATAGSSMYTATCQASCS
#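 Readout was luciferase luminescence, measured 12 min after detection reagent at room temperature. Beforehand, GLP-1R reporter HEK293 cells had sat 12 h, then received compounds for 24 hr at 37 deg C.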
# mIDH1 inhibitor: inhibitors of human mutant IDH1 R132H | O75874 | 390,000 tested, 0.093% active | Potency, µM (doses to about 76.6 µM), most hits filed as inhibitors | AID 602179 | IDH1-R132H enzyme, NADPH consumption, diaphorase/resazurin fluorescence; also: nearly all actives have a fitted effect of over 65% in size
#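 IDH1-R132H (0.5 ug/mL dispensed) in pH 7.5 Tris buffer was preincubated 30 min with compound, then given a substrate mix of 0.016 mM NADPH and 2 mM alpha-KG for 80 min at room temperature; remaining NADPH was read by diaphorase/resazurin fluorescence.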
# GLP-1R agonist: GLP-1 receptor (human) agonism | 380,000 tested, 0.007% active | Potency, µM (series often up to 45.6 µM), usual class: activators | HEK293 GLP-1R CRE-luciferase, luminescence, 4-6 h; cells express a hypersensitive GLP-1R form | P43220
# TrxR1 substrate: substrates of rat thioredoxin reductase 1. O89049. purified TrxR1 substrate turnover, NADPH consumption readout. Potency, µM (titrated, usually from 114 µM). 390,000 tested, 0.01% active. AID 588456; also: nearly all actives have a fitted effect of over 50% in size
#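 Rat TrxR1, dispensed at 90 nM, was prereduced with 400 uM NADPH (final) for 5 min at ~22 deg C, then incubated with compound 15 min before 400 uM selenite. A first-read NADPH fluorescence drop versus no-compound background flagged substrates.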
# rTrxR1 inhibitor: inhibitors of rat thioredoxin reductase 1; O89049; recombinant rTrxR1, NADPH fluorescence consumption, selenite substrate; Potency, µM (highest dose often 114 µM), usual class: inhibitors; 390,000 tested, 1% active; also: nearly all actives have a fitted effect of over 65% in size
#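 Rat TrxR1 (90 nM in the dispensed reagent) was pre-reduced with 400 uM NADPH for 5 min at room temperature, then incubated with compound for 15 min. After 400 uM selenite was added, NADPH fluorescence (Ex 340/Em 450 nm) was followed for 8 min.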
# A number is an active result; – = inactive; ? = inconclusive; · = not tested or not shown; [ ] = another dose, or the depositor's remark. In the library only some 2.7% were active in any assay of this set; here they are far more common. Calls follow the shape of the dose curve; as a rule, active = well fitted curve in the direction sought with a large enough effect; inconclusive = small, poorly fitted or top-dose-only effect, or another doubt; inactive = no such curve, though single readings can be large; an effect the other way counts as inactive or inconclusive.
SMILES,GLP1R cytotox,GLP-1R inv ag,mIDH1 inhibitor,GLP-1R agonist,TrxR1 substrate,rTrxR1 inhibitor
Cc1ccc(-c2nnc(N3CCN(c4ccccn4)CC3)c3ccccc23)cc1,11µM,8.9µM,–,–,–,–
COc1ccccc1N1C(=O)NC(=O)/C(=C/c2ccc3c(c2)Cc2ccccc2-3)C1=O,–,–,–,–,–,?
CC(C)=CCc1c(O)cc2c(c1O)C(=O)CC(c1ccc(O)cc1)O2 (stereo not drawn),–,13µM,–,–,–,–
O=Cc1c(C(=O)O)n(Cc2ccccc2F)c2ccccc12,–,–,–,–,–,–
O=C(CN1CCN(C(=O)CNC(=O)c2ccc(-c3ccccc3)cc2)CC1)Nc1ccccc1Cl,–,10µM,–,–,·,·
CCOC(=O)N1C(=O)[C@](c2ccc(Cl)cc2)(C(C)C)N1C(=O)OCC,–,?,–,–,–,45µM
C[C@H]1CNC(=O)c2c(C(=O)Nc3ccc(CNC(=O)OC(C)(C)C)cc3)ncn21,–,–,–,–,·,·
COc1ccc(NC2=NCC(Cc3ccc(Br)cc3)S2)cc1 (stereo not drawn),?,?,–,–,–,–
O=C(c1ccc2nsnc2c1)N1CCN(c2ccc([N+](=O)[O-])cc2)CC1,?,–,–,–,–,–
O=C1C(=O)c2ccccc2-c2ccccc21,?,?,–,–,3.2µM,10µM
Cc1ccc(O)c(Cc2cc(C)cc(Cc3cc(C)ccc3O)c2O)c1,?,?,–,–,·,·
Cn1cc(/C=N/n2cnc3scc(-c4ccccc4)c3c2=O)c2ccccc21,?,5µM,–,–,–,–
COc1ccccc1OCC(=O)N/N=C/C=C/c1ccc([N+](=O)[O-])o1,?,–,–,–,–,7.1µM
COc1cccc(-c2nn(Cc3ccccc3)cc2C(=O)O)c1,–,–,–,–,–,–
COc1cc(/C=C2\C(=O)NC(=O)N(c3ccccc3)C2=O)cc(OC)c1O,–,–,–,–,–,25µM
CC(NCc1ccc([N+](=O)[O-])cc1)C1COc2ccccc2O1 (stereo not drawn),–,?,–,–,–,–
Clc1ccc2c(c1)C(OC1CN3CCC1CC3)c1ccccc1CS2 (stereo not drawn),?,2.8µM,–,–,–,–
CC(C)CC(=O)/C(=C\c1ccc(Cl)cc1Cl)n1cncn1,?,?,–,–,–,8.9µM
O=C1NC(=O)C(=Cc2ccc(OCCOc3ccc([N+](=O)[O-])cc3)cc2)C(=O)N1,–,?,–,–,–,35µM
CN(C)C(Cc1ccccc1)C(=O)c1c[nH]c2ccccc12 (stereo not drawn),–,13µM,–,–,–,–
CCCN1CCc2c(sc(NC(=O)Cc3ccc(F)cc3)c2C(N)=O)C1,–,–,–,–,–,–
Cc1ccccc1N1C(=O)NC(=O)/C(=C\c2cnn(-c3ccccc3)c2)C1=O,–,–,–,–,–,?
CCOc1cc(/C=C2\SC(=S)N(NC(=O)c3cccnc3)C2=O)ccc1O,11µM,–,–,–,–,–
CCOC(=O)CCCc1cc[c]([Sb](=[O])([OH])[OH])cc1,·,·,·,·,–,1.1µM
CC(C)CC1C(=O)N(Cc2cn(CC3CCCCC3)nn2)CCS(=O)(=O)N1Cc1ccc(-c2ccc(F)nc2)cc1 (stereo not drawn),–,?,–,–,·,·
SMILES,GLP1R cytotox,GLP-1R inv ag,mIDH1 inhibitor,GLP-1R agonist,TrxR1 substrate,rTrxR1 inhibitor
CC[n+]1c(/C=C/C=C/N(C(C)=O)c2ccccc2)sc2cc(OC)ccc21,?,?,–,–,–,?
COc1cc(/C=C2\C(=O)NC(=O)N(c3ccccc3)C2=O)c([N+](=O)[O-])cc1OC,–[0.307 µM],–[0.307 µM],–,–,–,7.1µM
CCOc1cc(C=C2C(=O)NC(=O)NC2=O)ccc1OCC(=O)N1CCOCC1,–,–,–,–,–,?
Cc1ccccc1NC(=O)Nc1nc(C(N)C2CCCCC2)cs1 (stereo not drawn),?,?,·,–,·,·
ClC1=C(Cl)[C@]2(Cl)[C@@H]3[C@@H]4C[C@@H]([C@H]5O[C@@H]45)[C@@H]3[C@@]1(Cl)C2(Cl)Cl,·,·,·,–,·,·
Cc1c(C=C2C(=O)N(C)C(=S)N(C)C2=O)c2ccccc2n1CC(=O)NCC1CCCO1 (stereo not drawn),–,–,–,–,–,13µM
O=C1NC(=O)N(c2ccccc2F)C(=O)/C1=C/c1ccc(Oc2ccc([N+](=O)[O-])cn2)cc1,–,–,–,–,–,3.5µM
CCOP(=O)(C1=C(O)C(=O)C(C(C)(C)C)=CC1=O)c1ccccc1 (stereo not drawn),–,–,–,–,–,4.5µM
CN1/C(=C\C=C2C(=O)NC(=O)NC2=O)C(C)(C)c2ccccc21,–,–,–,–,?,?
C[C@]12CCC3C(CCC4=CC(=O)CC[C@@H]43)C1CCC2O (stereo partly drawn),·,·,·,–,·,·
CCCOC(=O)c1cccc(Nc2nc(-c3cccnc3)nc3ccccc23)c1,?,?,–,–,–,–
Cc1ccc(C(C)C)c(OCC(=O)Nc2cc(-c3nc4ccccc4[nH]3)ccc2C)c1,?,?,·,·,–,–
N#CC(C#N)=Cc1ccc(C=C(C#N)C#N)cc1,–,–,–,–,–,7.9µM
O=C1c2cccc3c(O)ccc(c23)C(=O)N1c1ccc(Cl)cc1,–,?,–,–,–,?
O=C(c1cc2cc(Cl)ccc2[nH]1)N1CCC2(CC1)OCCO2,–,?,–,–,–,45µM
O=C1NC(=O)C(=Cc2ccc(N3CCOCC3)cc2)C(=O)N1,–,–,–,–,–,?
CCCOc1ccc(C(=O)C(CN2CCOCC2)c2ccccc2)cc1 (stereo not drawn),?,7.1µM,–,–,–,–
O=C1NC(=O)C(=Cc2cn(CCOc3ccc4c(c3)OCO4)c3ccccc23)C(=O)N1,–,?,–,–,–,–
CCC(C)N1C(=O)/C(=C\c2cnc(N(C)C)nc2)C(=O)NC1=S (stereo not drawn),–[7.66 µM],–[7.66 µM],–,–,–,14µM
CCc1c(C2(O)CCCCC2)[nH]c2ccc(C(F)(F)F)cc12,?,2.2µM,–,–,–,–
O=C(CCl)N1CCN(C(=O)C2COc3ccccc3O2)CC1 (stereo not drawn),?,?,–,–,–,28µM
CCC(C)N1C(=O)/C(=C\c2ccc(N3CCCCCC3)cc2)C(=O)NC1=S (stereo not drawn),–,–,–,–,–,8.9µM
O=C1C(=O)c2cccc3cccc1c23,–,–,–,–,–,–
